For 38 compounds, Potency results are on record in PubChem BioAssay (NCATS).

SMILES strings stand for the structures. Records with an inconclusive call do not appear. Active and inactive are the calls of the source. Calls follow the shape of the dose curve; as a rule, active = well fitted curve in the direction sought with a large enough effect; inconclusive = small, poorly fitted or top-dose-only effect, or another doubt; inactive = no such curve, though single readings can be large; an effect the other way counts as inactive or inconclusive.

The nature of experiment [1]: qHTS for Inhibitors of the Aldehyde Dehydrogenase Family (ALDH1A2, ALDH1A3, ALDH2, ALDH3A1) (AID 2061307). Also: nearly all actives have a fitted effect of over 50% in size. As to Potency: test system not described further here; potency is read from the fitted curve at half-maximal effect. For orientation: Quantitative high-throughput screening tests each substance at several concentrations.
For experiment [2], the target named is Aldehyde dehydrogenase, mitochondrial (Homo sapiens) (UniProt P05091). Description: qHTS for Inhibitors of the Aldehyde Dehydrogenase Family (ALDH2) Primary screen (AID 2061308). Also: nearly all actives have a fitted effect of over 55% in size.
Experiment [3] concerns the target Retinaldehyde dehydrogenase 3 (Homo sapiens) (UniProt P47895). Description: qHTS for Inhibitors of the Aldehyde Dehydrogenase Family (ALDH1A3) Confirmatory screens (AID 2061311). Also: nearly all actives have a fitted effect of over 60% in size. Also: potency is read from the fitted curve at half-maximal effect.
Experiment [4] addresses Retinal dehydrogenase 2 (Homo sapiens) (UniProt O94788). Description: qHTS for Inhibitors of the Aldehyde Dehydrogenase Family (ALDH1A2) Confirmation screens (AID 2061314). Also: nearly all actives have a fitted effect of over 65% in size. Also: potency is read from the fitted curve at half-maximal effect.
The target in experiment [5] is Retinaldehyde dehydrogenase 3 (Homo sapiens) (UniProt P47895). Description: qHTS for Inhibitors of the Aldehyde Dehydrogenase Family (ALDH1A3) Primary screen (AID 2061315).
For experiment [6], the target named is Aldehyde dehydrogenase 1A1 (Homo sapiens) (UniProt P00352). Description: qHTS for Inhibitors of the Aldehyde Dehydrogenase Family (ALDH1A1) Confirmatory screens (AID 2061316). Also: nearly all actives have a fitted effect of over 65% in size. Also: potency is read from the fitted curve at half-maximal effect.

In the case of `Cc1ccc(CNc2ncnc3ccc(-c4ccoc4)cc23)o1`, the Potency result in experiment [1], in experiment [2], in experiment [3] and in experiment [5] was “inactive” in each case. Also, in experiment [4], the Potency was 20.1 µM (active).

On to `Oc1ccc(CNc2cc(C(F)(F)F)ccn2)c2cccnc12`, for which the Potency in experiment [1] is 20.1 µM (active); in experiment [3], 5.65 µM (active); in experiment [4] it was 7.12 µM (active); in experiment [6], 11.3 µM (active). Also, the Potency result in experiment [2] was “inactive”.

Consider `CC(=O)Nc1ccc(-c2c(NC(C)=O)sc3c2CCNC3)cn1`, for which the Potency entry in experiment [1], in experiment [2], in experiment [3] and in experiment [5] was “inactive” each time. Moreover, the Potency in experiment [4] was 11.3 µM (active); in experiment [6] it was 17.9 µM (active).

In the case of `Cc1cnc(-c2ccccc2CO)nc1NCC1CCN(c2cccnc2)CC1`, the Potency entry in experiment [1], in experiment [2], in experiment [3] and in experiment [5] was “inactive” throughout. The Potency in experiment [4] is 11.3 µM (active).

In the case of `Cc1ccc(OCCn2c(CCNC(=O)c3cccc(C(F)(F)F)c3)nc3ccccc32)cc1`, the Potency entry in experiment [1], in experiment [2], in experiment [3], in experiment [4], in experiment [5] and in experiment [6] was “inactive” in each case.

`Cc1ccc(S(=O)(=O)Nc2cnccc2C(=O)Nc2nc(-c3ccc4c(c3)CCCC4)cs2)cc1`: the Potency was 22.5 µM (active) in experiment [1], 8.96 µM (active) in experiment [4] and 11.3 µM (active) in experiment [6]. In addition, the Potency result in experiment [2], in experiment [3] and in experiment [5] was “inactive” throughout.

With `COc1ccc(-c2c(NC(C)=O)sc3c2CCNC3)cc1`, the Potency entry in experiment [1], in experiment [2], in experiment [3] and in experiment [5] was “inactive” each time. In addition, the Potency in experiment [4] is 20.1 µM (active); in experiment [6], 11.3 µM (active).

As for `c1ccc(-n2cc(-c3nnc4n3CCCCC4)cn2)cc1`, the Potency entry in experiment [1], in experiment [2], in experiment [5] and in experiment [6] was “inactive” throughout. Moreover, the Potency was 14.2 µM (active) in experiment [3] and 12.7 µM (active) in experiment [4].

For the compound `COc1ccc(C2Nc3cccc(OC)c3C(=O)N2Cc2ccccc2)cc1COc1ccc(NC(C)=O)cc1` (stereo not drawn), the Potency in experiment [1] was 1.13 µM (active); in experiment [3], 12.7 µM (active); in experiment [4], 10.1 µM (active); in experiment [6], 11.3 µM (active). The Potency result in experiment [2] and in experiment [5] was “inactive” each time.

Turning to `N#Cc1nc(Nc2cccc([N+](=O)[O-])c2)nc(NC2CCCC2)n1`, the Potency in experiment [1] was 5.62 µM (active); in experiment [3], 22.4 µM (active); in experiment [4] it was 6.34 µM (active). Moreover, the Potency entry in experiment [2] and in experiment [5] was “inactive” each time.

Take `CC(=O)N1CCN(c2ccc(NCc3cccs3)cc2)CC1`: the Potency in experiment [1] was 3.18 µM (active); in experiment [3], 7.98 µM (active); in experiment [4] it was 5.65 µM (active); in experiment [6], 10.1 µM (active). Besides, the Potency result in experiment [2] was “inactive”.

On to `O=C(Nc1cccc2nn(-c3ccc(F)cc3)cc12)c1ccccn1`, for which the Potency result in experiment [1], in experiment [2], in experiment [3], in experiment [4] and in experiment [5] was “inactive” throughout. Further, the Potency in experiment [6] is 28.3 µM (active).

Take `O=C(O)c1cccc(-n2cccc2/C=C2/C(=O)N(Cc3ccc(F)cc3)C(=O)N2Cc2ccc(F)cc2)c1`: in experiment [1], the Potency was 14.2 µM (active). Moreover, the Potency entry in experiment [2], in experiment [3], in experiment [4], in experiment [5] and in experiment [6] was “inactive” each time.

As for `Cc1ccc(-c2cc(C(=O)Nc3ccc(-c4noc(=O)[nH]4)cc3)c3ccccc3n2)cc1C`, the Potency in experiment [1] is 7.08 µM (active); in experiment [3], 11.2 µM (active). Moreover, the Potency entry in experiment [2], in experiment [4], in experiment [5] and in experiment [6] was “inactive” each time.

On to `CN(C)c1cccc(-c2cnc(N3CCC(C(N)=O)CC3)s2)c1`, for which the results for the Potency in experiment [1], in experiment [3] and in experiment [6] were 8.96 µM (active), 15.9 µM (active) and 10.1 µM (active), respectively. Moreover, the Potency result in experiment [2] and in experiment [4] was “inactive” each time.

Consider `COc1ccc(C2Nc3ccccc3C(=O)N2Cc2ccccc2C)cc1COc1ccc(NC(C)=O)cc1` (stereo not drawn), for which the Potency was 1.79 µM (active) in experiment [1], 17.9 µM (active) in experiment [3], 17.9 µM (active) in experiment [4] and 25.2 µM (active) in experiment [6]. The Potency entry in experiment [2] and in experiment [5] was “inactive” each time.

Take `COc1ccc(-n2c(C)c(C(C)=O)c3ccccc32)cc1`: the values for the Potency in experiment [1] and in experiment [3] were 0.4 µM (active) and 15.8 µM (active), respectively. Moreover, the Potency result in experiment [2], in experiment [4] and in experiment [5] was “inactive” throughout.

Turning to `NC(=O)C1CCN(c2ncc(-c3ccc4c(c3)OCO4)s2)CC1`, the values for the Potency in experiment [1], in experiment [3] and in experiment [6] were 5.04 µM (active), 17.8 µM (active) and 12.7 µM (active), respectively. Besides, the Potency entry in experiment [2] and in experiment [4] was “inactive” each time.

For `O=C1Nc2c(Cl)cccc2/C1=C\c1cc(Cl)c(O)c(Cl)c1`, the figures for the Potency in experiment [1], in experiment [4] and in experiment [6] were 1.79 µM (active), 25.2 µM (active) and 7.12 µM (active), respectively. Also, the Potency entry in experiment [2], in experiment [3] and in experiment [5] was “inactive” throughout.

For `Cc1ccsc1CN(C)c1ncnc2ccc(-c3ccoc3)cc12`, the Potency result in experiment [1], in experiment [2] and in experiment [5] was “inactive” in each case. Also, the values for the Potency in experiment [3] and in experiment [4] were 22.5 µM (active) and 11.3 µM (active), respectively.

Turning to `NC(=O)C1CCN(c2ncc(-c3ccc4c(c3)OC(F)(F)O4)s2)CC1`, in experiment [1], the Potency was 10.1 µM (active). The Potency result in experiment [2], in experiment [3], in experiment [4] and in experiment [5] was “inactive” each time.

Take `CCOC(=O)c1ccc2c(c1)c(C(C)=O)c(C)n2-c1ccc(OC)cc1`: the Potency entry in experiment [1], in experiment [2], in experiment [3], in experiment [4], in experiment [5] and in experiment [6] was “inactive” in each case.

Consider `COC(=O)c1ccc(O)c2ncc(N3CC[C@H](N)C3)cc12`, for which the Potency result in experiment [1], in experiment [2], in experiment [4] and in experiment [5] was “inactive” each time. In addition, the Potency in experiment [3] was 12.7 µM (active); in experiment [6], 11.3 µM (active).

Regarding `Cc1c(C(=O)OCC2CCCCO2)[nH]c2c1C(=O)CC(c1ccco1)C2` (stereo not drawn), the Potency result in experiment [1], in experiment [2] and in experiment [5] was “inactive” in each case. The Potency in experiment [3] was 14.1 µM (active); in experiment [4], 7.12 µM (active); in experiment [6] it was 1.42 µM (active).

Turning to `NC(=O)C1CCN(c2ncc(-c3ccc(Br)cc3)s2)CC1`, the Potency in experiment [1] was 5.65 µM (active); in experiment [3], 22.4 µM (active); in experiment [6] it was 11.3 µM (active). The Potency entry in experiment [2], in experiment [4] and in experiment [5] was “inactive” each time.

For `CC(=O)Nc1ccc(OCc2cccc(C3Nc4ccccc4C(=O)N3Cc3ccco3)c2)cc1` (stereo not drawn), the Potency in experiment [1] was 10.1 µM (active); in experiment [3], 12.7 µM (active); in experiment [4], 14.2 µM (active); in experiment [6], 5.65 µM (active). The Potency entry in experiment [2] and in experiment [5] was “inactive” in each case.

For the compound `O=C(CSc1nc2ccccc2n1CCc1ccccc1)c1ccc(O)c(O)c1`, the figures for the Potency in experiment [1], in experiment [3] and in experiment [6] were 12.7 µM (active), 11.3 µM (active) and 7.98 µM (active), respectively. Also, the Potency entry in experiment [2], in experiment [4] and in experiment [5] was “inactive” in each case.

With `O=C(Nc1ccc(N2CCOCC2)nc1)c1cccs1`, the Potency in experiment [1] is 25.1 µM (active); in experiment [3], 22.5 µM (active); in experiment [4] it was 22.5 µM (active); in experiment [6] it was 12.7 µM (active). In addition, the Potency result in experiment [2] and in experiment [5] was “inactive” each time.

Consider `O=C1N/C(=C\c2ccco2)C(=O)N1Cc1ccccc1`, for which the Potency in experiment [1] was 0.798 µM (active); in experiment [3] it was 11.3 µM (active); in experiment [4], 12.7 µM (active); in experiment [6] it was 3.57 µM (active). Also, the Potency result in experiment [2] and in experiment [5] was “inactive” throughout.

For `COc1ccccc1-c1nc(-c2ccc(C(=O)O)cc2)no1`, the values for the Potency in experiment [1] and in experiment [3] were 2.14 µM (active) and 1.13 µM (active), respectively. In addition, the Potency result in experiment [2], in experiment [4] and in experiment [6] was “inactive” throughout.

As to `Cc1cc(C)nc(NC(=S)N2CCN(c3cc4ccccc4cn3)CC2)c1`, the Potency entry in experiment [1] and in experiment [2] was “inactive” in each case. The results for the Potency in experiment [3], in experiment [4] and in experiment [6] were 6.34 µM (active), 15.9 µM (active) and 5.04 µM (active), respectively.

With `COc1ccc(C2Nc3ccccc3C(=O)N2Cc2cccc3ccccc23)cc1COc1ccc(NC(C)=O)cc1` (stereo not drawn), the Potency is 3.55 µM (active) in experiment [1], 12.6 µM (active) in experiment [3], 22.5 µM (active) in experiment [4] and 4 µM (active) in experiment [6]. The Potency entry in experiment [2] and in experiment [5] was “inactive” each time.

Regarding `O=S(=O)(NN1CCOCC1)c1ccc(Br)cc1`, the Potency was 22.5 µM (active) in experiment [1], 11.3 µM (active) in experiment [4] and 3.57 µM (active) in experiment [6]. For the same compound, the Potency result in experiment [2], in experiment [3] and in experiment [5] was “inactive” in each case.

Turning to `COc1cccc(C2c3c(ncn(-c4ccccc4-c4ccccc4)c3=N)Oc3ccc4ccccc4c32)c1` (stereo not drawn), the Potency was 8.91 µM (active) in experiment [1], 15.8 µM (active) in experiment [3] and 7.98 µM (active) in experiment [4]. Besides, the Potency result in experiment [2] and in experiment [5] was “inactive” in each case.

On to `COc1ccc(-n2c(C)c(C(C)=O)c3cc(O)ccc32)cc1`, for which the Potency entry in experiment [1], in experiment [2], in experiment [3], in experiment [4], in experiment [5] and in experiment [6] was “inactive” each time.

With `O=C(NCc1ccccc1)C1CCN(c2nc(-c3ccc(Br)cc3)cs2)CC1`, in experiment [1], the Potency is 7.08 µM (active). Also, the Potency result in experiment [2], in experiment [3], in experiment [4] and in experiment [5] was “inactive” each time.

Regarding `Cc1occc1-c1ccc2ncnc(NCCc3cnc[nH]3)c2c1`, the Potency result in experiment [1], in experiment [2] and in experiment [5] was “inactive” in each case. The Potency was 3.57 µM (active) in experiment [3] and 28.3 µM (active) in experiment [4].

For `CN(C)[S+](=O)([O-])c1ccc(-c2cncc(NC(=O)c3cccs3)c2)cc1`, the Potency in experiment [1] was 2 µM (active); in experiment [3], 0.562 µM (active); in experiment [4], 6.31 µM (active). In addition, the Potency result in experiment [2], in experiment [5] and in experiment [6] was “inactive” in each case.
